D1 agonist – activates the human D1 dopamine receptor; P21728; HEK293 T-REx D1 cells, calcium flux, agonist mode; activation, % at 2 µM; 360,000 tested, 1% active; AID 504660; further: 0% is about no effect
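Tetracycline-induced HEK293 TREx D1 cells, force-coupled to calcium signalling, were dye-loaded with a no-wash calcium kit. Compound was pin-added after a 10 s baseline. Fluorescence was read kinetically at 1 cycle/s for 180 s, with calcium rises flagged as agonism.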
D1 antagonist – antagonists of human D1 dopamine receptor; HEK293 TREx D1 cells, calcium flux, dopamine EC80; stronger effect = lower value; 360,000 tested, 3.2% active; activity change, negative = inhibition, % at 10 µM; in the data active means activity change below about -30%; further: on the % scale 0 is the no-effect control and ±100 the full control effect
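Using tetracycline-induced force-coupled D1 Hek293 cells and a calcium dye, signals were followed for 180 s after compound, then for 180 s after EC80 dopamine, to detect inhibitors.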
TRHR agonist – TRH receptor (human) agonism; P34981; TRHR cells, calcium flux fluo-8, FDSS agonist mode; activation, % at 2 µM; 360,000 tested, 0.18% active; further: 0% is about no effect
Target sequence (P34981 whole entry, looked up): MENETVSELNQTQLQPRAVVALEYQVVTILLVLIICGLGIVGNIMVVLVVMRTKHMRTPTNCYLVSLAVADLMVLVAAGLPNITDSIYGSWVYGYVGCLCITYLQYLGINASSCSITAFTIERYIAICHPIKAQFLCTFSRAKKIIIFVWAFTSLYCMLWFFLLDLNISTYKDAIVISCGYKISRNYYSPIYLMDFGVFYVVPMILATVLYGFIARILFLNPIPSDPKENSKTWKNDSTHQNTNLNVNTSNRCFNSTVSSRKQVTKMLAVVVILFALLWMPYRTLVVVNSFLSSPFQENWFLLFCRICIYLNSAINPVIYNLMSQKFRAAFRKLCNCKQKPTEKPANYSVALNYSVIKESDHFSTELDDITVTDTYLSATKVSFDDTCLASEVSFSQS
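In this calcium-flux screen, cells bearing human TRHR are dye-loaded with fluo-8, baselined for 10 cycles, then exposed to library compounds; positive kinetic calcium responses during the agonist phase mark hits, with TRH as control.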
TRHR PAM – allosteric enhancers of human TRH receptor. enhancement, % at 2 µM. 360,000 tested, 0.66% active. TRHR cells, fluo-8 calcium fluorescence, EC20 TRH enhancement; in the data active means enhancement above about 30%; further: 0% is about no effect
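Enhancer read-out: after compound pinning and an initial kinetic agonist-mode read, an EC20 of TRH (10 nM final) was injected and fluo-8 calcium signal (Ex 480/Em 530) followed at 1 s/cycle for 100 cycles in TRHR-expressing cells.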
D1 potentiator – human D1 dopamine receptor positive modulation; potentiation, % at 10 µM; 360,000 tested, 0.036% active; AID 504651; HEK293 TREx D1 cells, calcium flux, dopamine EC20 potentiation; P21728; in the data active means potentiation above about 30%; further: 0% is about no effect
An asterisk follows results filed as active; . = not tested or not shown. A selection: hits, their analogues and other compounds. The true share with any hit is near 4.6%. Unless noted, no stated cut-off is given here; in the data, active means activation above about 30%; inactive means the rest.

SMILES	D1 agonist	D1 antagonist	TRHR agonist	TRHR PAM	D1 potentiator
CC(=O)Nc1ccc2c(c1)CN(c1cc(C)ccc1C)CO2	9	-37*	0	-3	-2
COc1ccc(OCCNS(=O)(=O)c2ccc3oc4ccccc4c3c2)cc1	14	19	-1	-12	-3
COc1ccc(/C=C/C(=O)OCC(=O)Nc2cc(S(=O)(=O)N(C)C)ccc2Cl)cc1	8	-34*	0	-2	-11
C=C(C)c1cccc(C(C)(C)NC(=O)N2CCN(c3ccc(OC)cc3)CC2)c1	0	-37*	0	-3	-7
CCOC(=O)C1(C)C=C(Nc2ccc(OC)cc2)C(=O)N1c1ccccc1 (configuration not stated)	2	-42*	-1	2	-3
Cc1ccccc1OCCC(=O)Nc1ccc(S(=O)(=O)N(C)C2CCN(C)CC2)cc1	55*	-66*	0	4	-1
Cc1cc(Br)ccc1NC(=O)C(Cc1ccccc1)NS(=O)(=O)c1ccc(Br)s1 (configuration not stated)	4	3	-1	1	-2
COc1cc(CNC2CCCC2)c(Br)cc1OC1CCCC1	20	-30*	0	-3	-12
O=C(COC(=O)COc1ccccc1)Nc1cccc([N+](=O)[O-])c1	6	-34*	-1	7	0
COc1ccccc1C(=O)Nc1c(C(=O)c2ccccc2)oc2ccccc12	4	22	-1	1	6
CCCCN(C)C(=O)CN1C(=O)CCn2nc(-c3cn(C)c4ccccc34)cc21	0	1	0	1	1
CCCCC(CC)CN=C(N)NC(N)=NCCCCCCN=C(N)NC(N)=NCC(CC)CCCC (configuration not stated)	2	-75*	1	-7	2
CC(Cc1cccs1)NC(=S)Nc1ccc(F)cc1 (configuration not stated)	19	-44*	2	-2	-5
COc1ccc(C(=O)NCc2ccncc2)cc1S(=O)(=O)N1CCOCC1	4	-48*	0	-5	.
Cc1cc(C)c2c(CC(=O)N(Cc3ccc(N(C)C)cc3)Cc3ccco3)coc2c1	2	5	0	-2	3
C[N+](C)(C)CC/C=C1/c2ccccc2CSc2ccccc21	1	-8	-1	6	-6
CNC(=O)C1CC(=O)N(CCc2ccc(OC)cc2)C(=Nc2ccc(OC)cc2)S1 (configuration not stated)	0	-3	0	0	-13
CCC(=O)N1CCc2cc(S(=O)(=O)NC(C(=O)NCc3ccccc3)C(C)C)ccc21 (configuration not stated)	1	1	0	-7	-3
CC(=O)c1ccc(NC(=O)C(C)OC(=O)C2CCN(c3ccc(C(F)(F)F)cn3)CC2)cc1 (configuration not stated)	2	-30*	1	-7	-1
CC(C)OC(=O)/C(=C\c1ccccc1)NC(=O)c1ccccc1	-1	5	0	-4	-3
CC1=Nc2ccccc2/C1=C/c1nc(-c2ccc(C)s2)oc1O	73*	-18	17	-8	-4
NC(=Nc1ccccc1)Nc1ccccc1	90*	-26	96*	7	-1
CCc1ccc(NC(=O)c2cc(CN3CCOCC3)on2)cc1	-1	-7	0	1	-7
CN1C(=O)/C(=C/c2coc3ccc(O)cc3c2=O)SC1=S	17	13	3	1	-4
Cc1ccc(-c2csc(NC(=O)c3c(C)noc3C)n2)cc1	1	-14	-1	2	5
COc1ccc(C2Nc3ccccc3C(=O)N2Cc2ccccc2)cc1 (configuration not stated)	4	-39*	-1	-2	-4
CNC(=S)SCCOc1ccccc1	4	-20	0	2	-2
FC(F)(F)c1cnc(Oc2cccc3ccccc23)c(Cl)c1	0	2	0	6	-1

Screens (PubChem BioAssay)
